Assay results taken from PubChem BioAssay (EPA / NIEHS).
Active and inactive are the calls of the source. How the source made its calls: active means hit-call score of the fitted dose curve at least 0.9, where 1 is the maximum; inactive means score below 0.9.

How the values were obtained:
[1] = biological target: Transcription factor E2F1 (Homo sapiens) (UniProt Q01094); assay: ATG_E2F_CIS: Attagene CIS-FACTORIAL HepG2 Assay for human E2F Transcription Factor 1 (AID 2282935); details: HepG2 Attagene cis-reporter, E2F reporter RNA transcripts; actives raise or lower the signal
Chain of Transcription factor E2F1 (Homo sapiens) (Q01094 whole entry, looked up): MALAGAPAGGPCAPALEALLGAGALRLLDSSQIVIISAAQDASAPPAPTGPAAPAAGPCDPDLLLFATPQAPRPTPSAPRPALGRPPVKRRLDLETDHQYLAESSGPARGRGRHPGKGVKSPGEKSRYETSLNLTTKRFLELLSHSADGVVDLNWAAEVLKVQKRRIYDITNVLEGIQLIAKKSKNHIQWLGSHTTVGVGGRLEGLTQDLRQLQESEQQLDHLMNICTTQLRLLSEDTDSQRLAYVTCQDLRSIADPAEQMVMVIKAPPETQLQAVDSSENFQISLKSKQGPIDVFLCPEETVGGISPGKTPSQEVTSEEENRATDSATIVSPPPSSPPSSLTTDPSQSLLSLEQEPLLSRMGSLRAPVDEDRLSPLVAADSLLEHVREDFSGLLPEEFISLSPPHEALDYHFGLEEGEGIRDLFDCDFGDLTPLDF
Summary of the method: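 Multiplexed cis-reporter assay: HepG2, transient transfection, 24 h dosing, mRNA quantitation by labeled RT-PCR and CE.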

[2] = ATG_E_Box_CIS: Attagene CIS-FACTORIAL HepG2 Assay for human Enhancer Box (E-box) (AID 2282936); details: HepG2 E-box cis-reporter transcription, actives raise or lower the signal
Summary of the method: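 Multiplexed CIS reporter system in transiently transfected HepG2 cells measures native transcription factor activity. Reporter RNA after 24 h exposure is profiled by RT-PCR-capillary electrophoresis.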

[3] = ATG_M_61_CIS: Attagene CIS-FACTORIAL HepG2 Assay for M61 Transcription Factor (Internal Marker) (AID 2282937); details: HepG2 Attagene CIS-FACTORIAL M61 internal marker reporter; actives raise or lower the signal
Summary of the method: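 Fluorescence from labelled cDNA fragments, separated by capillary electrophoresis, quantifies reporter induction. HepG2 cells bearing transiently transfected cis-promoter MRTUs were incubated with test chemical for 24 h; DMSO defined baseline for gain/loss fitting.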

[4] = ATG_EGR_CIS: Attagene CIS-FACTORIAL HepG2 Assay for human Early Growth Response 1 (EGR1) (AID 2282938); details: HepG2 Attagene CIS-FACTORIAL EGR reporter mRNA; actives raise or lower the signal
Summary of the method: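 Cell-based multiplex transcription assay: HepG2 carrying transfected cis-element reporter units, 24 h chemical treatment. Fluorescence from capillary electrophoresis of RT-PCR products gives mRNA levels; fitting is bidirectional relative to DMSO.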

[5] = ATG_M_19_CIS: Attagene CIS-FACTORIAL HepG2 Assay for M19 Transcription Factor (Internal Marker) (AID 2282939); details: HepG2 Attagene CIS-FACTORIAL M19 internal marker reporter; actives raise or lower the signal
Summary of the method: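 Transfect HepG2 with MRTU reporter library → dose chemical, 24 h → isolate total RNA, reverse-transcribe with oligo(dT) → PCR, 6-FAM label, HpaI cut (2 h, 37 C) → capillary electrophoresis. Bidirectional fit vs DMSO.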

[6] = ATG_ERE_CIS: Attagene CIS-FACTORIAL HepG2 Assay for Estrogen Response Element (ERE) (AID 2282940); details: HepG2 ERE cis-reporter, Attagene RNA transcript; actives raise or lower the signal
Summary of the method: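 Transient MRTU transfection of human HepG2; cis-element promoters; 24 h dosing; total RNA → RT (oligo dT) → PCR → 6-FAM primer extension → HpaI digest → CE fluorescence. Bidirectional fit, DMSO baseline.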

[7] = ATG_Ets_CIS: Attagene CIS-FACTORIAL HepG2 Assay for human Erythroblast Transformation Specific (ETS) (AID 2282941); details: HepG2 ETS cis-reporter transcription, actives raise or lower the signal
Summary of the method: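 Steps: transfect HepG2 with multiple reporter units; treat compound 24 h; isolate RNA, DNase-treat, reverse-transcribe; PCR-amplify, label with 6-FAM, digest with HpaI; separate by capillary electrophoresis. Activity fitted both directions versus DMSO.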

[8] = biological target: Hepatocyte nuclear factor 3-beta (Homo sapiens) (UniProt Q9Y261); assay: ATG_FoxA2_CIS: Attagene CIS-FACTORIAL HepG2 Assay for human Forkhead box A2 (FOXA2) (AID 2282942); details: HepG2 cis-reporter transcription factor activity, 24 h; actives raise or lower the signal
Chain of Hepatocyte nuclear factor 3-beta (Homo sapiens) (Q9Y261 whole entry, looked up): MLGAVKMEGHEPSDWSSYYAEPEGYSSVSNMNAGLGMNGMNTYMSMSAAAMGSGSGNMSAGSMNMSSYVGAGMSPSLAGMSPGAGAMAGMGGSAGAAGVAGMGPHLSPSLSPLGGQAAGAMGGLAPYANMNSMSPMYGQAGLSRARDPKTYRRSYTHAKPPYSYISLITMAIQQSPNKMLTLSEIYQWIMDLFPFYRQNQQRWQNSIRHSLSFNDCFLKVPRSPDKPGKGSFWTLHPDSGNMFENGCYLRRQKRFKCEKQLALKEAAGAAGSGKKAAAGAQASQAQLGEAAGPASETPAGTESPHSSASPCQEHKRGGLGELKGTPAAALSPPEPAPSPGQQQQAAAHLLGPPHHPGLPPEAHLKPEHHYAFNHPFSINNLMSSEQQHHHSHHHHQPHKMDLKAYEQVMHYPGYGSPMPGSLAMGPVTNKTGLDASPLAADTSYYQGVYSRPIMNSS
Summary of the method: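 In transiently transfected human HepG2 cells, promoter-driven reporter mRNA levels after 24 h chemical exposure are determined via RT-PCR with capillary electrophoresis. DMSO serves as baseline for bidirectional fitting.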

[9] = ATG_GATA_CIS: Attagene CIS-FACTORIAL HepG2 Assay for human GATA Binding Protein (AID 2282944); details: HepG2 GATA cis-element reporter, Attagene multiplex mRNA; actives raise or lower the signal
Summary of the method: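 Transient MRTU transfection, HepG2, 24 h compound exposure. Total RNA → oligo(dT) RT → PCR → 6-FAM primer extension → HpaI cut → CE. Bidirectional fit vs DMSO.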

[10] = ATG_GLI_CIS: Attagene CIS-FACTORIAL HepG2 Assay for human Zinc Finger Protein GLI1 (AID 2282945); details: HepG2, Attagene cis-factorial reporter mRNA, GLI element; actives raise or lower the signal
Summary of the method: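 HepG2 cells transiently transfected with cis-promoter multiplexed reporter units report endogenous transcription factor activity. After 24 h chemical exposure, reporter mRNA was quantified by RT-PCR, 6-FAM labelling, HpaI digestion and capillary electrophoresis, with bidirectional fitting against DMSO.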

[11] = biological target: Bile acid receptor (Homo sapiens) (UniProt Q96RI1); assay: ATG_IR1_CIS: Attagene CIS-FACTORIAL HepG2 Assay for human Nuclear Receptor Subfamily 1 Group H Member 4 (NR1H4), IR1 submotif (AID 2282946); details: IR1 reporter transcription, actives raise or lower the signal
Chain of Bile acid receptor (Homo sapiens) (Q96RI1 whole entry, looked up): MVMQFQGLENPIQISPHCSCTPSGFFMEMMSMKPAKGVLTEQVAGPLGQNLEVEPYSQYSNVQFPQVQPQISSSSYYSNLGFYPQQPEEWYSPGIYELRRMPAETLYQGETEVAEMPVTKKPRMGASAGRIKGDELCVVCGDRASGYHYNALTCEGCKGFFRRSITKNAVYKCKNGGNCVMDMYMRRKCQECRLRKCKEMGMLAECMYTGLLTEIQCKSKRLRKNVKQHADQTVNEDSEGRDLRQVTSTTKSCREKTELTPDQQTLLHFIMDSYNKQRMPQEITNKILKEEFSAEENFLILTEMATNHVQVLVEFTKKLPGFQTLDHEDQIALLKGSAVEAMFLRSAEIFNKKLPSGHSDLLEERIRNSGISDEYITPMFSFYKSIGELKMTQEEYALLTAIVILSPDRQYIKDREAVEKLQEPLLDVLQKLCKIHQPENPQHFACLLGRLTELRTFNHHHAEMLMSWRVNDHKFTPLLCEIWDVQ
Summary of the method: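 Transient MRTU transfection, HepG2; 24 h dosing; RNA → RT-PCR → 6-FAM primer extension → HpaI digest → capillary electrophoresis fluorescence. Gain/loss of signal fitted relative to DMSO.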

[12] = ATG_GRE_CIS: Attagene CIS-FACTORIAL HepG2 Assay for human Glucocorticoid Response Elements (GRE) (AID 2282947); details: HepG2 GRE cis-reporter, Attagene multiplex mRNA; actives raise or lower the signal
Summary of the method: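 Following 24 h chemical exposure of transiently transfected HepG2 cells, total RNA was reverse-transcribed and reporter cDNA amplified, fluorescently labelled and sized by capillary electrophoresis. Signal gain or loss was fitted relative to DMSO vehicle.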

[13] = ATG_ISRE_CIS: Attagene CIS-FACTORIAL HepG2 Assay for human Interferon Regulatory Factor 1 (IRF1) binding to an Interferon-Stimulated Response Element (ISRE) (AID 2282948); details: HepG2 ISRE cis-reporter (Attagene), mRNA transcription readout; actives raise or lower the signal
Summary of the method: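 Transfected HepG2 (multiple reporter transcription units, cis elements) dosed 24 h. RNA → oligo(dT) RT → PCR → 6-FAM primer extension → HpaI → CE. DMSO = negative control/baseline.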

[14] = ATG_M_32_CIS: Attagene CIS-FACTORIAL HepG2 Assay for M32 Transcription Factor (Internal Marker) (AID 2282949); details: HepG2 Attagene cis-factorial M32 reporter, mRNA; actives raise or lower the signal;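 further: background control marker of the multiplexed CIS panel rather than a real target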
Summary of the method: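 HepG2 cells transiently transfected with multiplexed cis-regulated reporter units, dosed 24 h. Reporter mRNA quantified by RT-PCR, 6-FAM labelling, HpaI digestion and capillary electrophoresis; bidirectional fit vs DMSO.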

[15] = ATG_M_06_CIS: Attagene CIS-FACTORIAL HepG2 Assay for M06 Transcription Factor (Internal Marker) (AID 2282950); details: HepG2 Attagene CIS-FACTORIAL M06 internal marker reporter; actives raise or lower the signal
Summary of the method: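 Read-out is fluorescence of labelled reporter cDNA fragments resolved by capillary electrophoresis after RT-PCR. Cells: HepG2 carrying transfected cis-promoter reporter units, treated 24 h. Gain or loss of signal fitted relative to DMSO.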

[16] = biological target: Hypoxia-inducible factor 1-alpha (Homo sapiens) (UniProt Q16665); assay: ATG_HIF1a_CIS: Attagene CIS-FACTORIAL HepG2 Assay for human Hypoxia Inducible Factor 1 (HIF1A) (AID 2282951); details: HepG2 Attagene cis-factorial HIF1a reporter transcription; actives raise or lower the signal
Chain of Hypoxia-inducible factor 1-alpha (Homo sapiens) (Q16665 whole entry, looked up): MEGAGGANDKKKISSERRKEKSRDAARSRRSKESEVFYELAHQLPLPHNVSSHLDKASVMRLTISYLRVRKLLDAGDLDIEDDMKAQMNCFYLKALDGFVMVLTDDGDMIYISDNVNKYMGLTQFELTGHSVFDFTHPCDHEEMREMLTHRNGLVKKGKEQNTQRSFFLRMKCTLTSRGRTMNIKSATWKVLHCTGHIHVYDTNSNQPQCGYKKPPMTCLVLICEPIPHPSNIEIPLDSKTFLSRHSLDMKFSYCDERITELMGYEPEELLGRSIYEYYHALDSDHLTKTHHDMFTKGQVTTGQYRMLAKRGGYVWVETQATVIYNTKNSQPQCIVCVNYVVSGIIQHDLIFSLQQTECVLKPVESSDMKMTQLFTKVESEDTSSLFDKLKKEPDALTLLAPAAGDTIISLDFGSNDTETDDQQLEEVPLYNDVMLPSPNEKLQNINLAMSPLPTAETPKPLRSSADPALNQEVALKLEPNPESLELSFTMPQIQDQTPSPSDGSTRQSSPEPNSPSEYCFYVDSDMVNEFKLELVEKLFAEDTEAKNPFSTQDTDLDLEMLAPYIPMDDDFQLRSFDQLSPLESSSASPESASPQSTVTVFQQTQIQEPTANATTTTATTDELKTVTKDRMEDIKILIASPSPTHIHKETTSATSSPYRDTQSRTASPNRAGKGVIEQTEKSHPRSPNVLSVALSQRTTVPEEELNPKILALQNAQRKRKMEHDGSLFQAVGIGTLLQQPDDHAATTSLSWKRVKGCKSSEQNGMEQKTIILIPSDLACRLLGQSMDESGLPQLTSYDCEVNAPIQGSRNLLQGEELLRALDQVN
Summary of the method: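 In this multiplexed cell assay, HepG2 cells bearing transfected cis reporters are dosed for 24 h and reporter mRNA is read by RT-PCR plus capillary electrophoresis; signal increases and decreases are both scored against DMSO.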

[17] = biological target: Hepatocyte nuclear factor 6 (Homo sapiens) (UniProt Q9UBC0); assay: ATG_HNF6_CIS: Attagene CIS-FACTORIAL HepG2 Assay for human Hepatocyte Nuclear Factor 6 (HNF6) (AID 2282952); details: HepG2 Attagene cis-factorial HNF6 reporter transcription; actives raise or lower the signal
Chain of Hepatocyte nuclear factor 6 (Homo sapiens) (Q9UBC0 whole entry, looked up): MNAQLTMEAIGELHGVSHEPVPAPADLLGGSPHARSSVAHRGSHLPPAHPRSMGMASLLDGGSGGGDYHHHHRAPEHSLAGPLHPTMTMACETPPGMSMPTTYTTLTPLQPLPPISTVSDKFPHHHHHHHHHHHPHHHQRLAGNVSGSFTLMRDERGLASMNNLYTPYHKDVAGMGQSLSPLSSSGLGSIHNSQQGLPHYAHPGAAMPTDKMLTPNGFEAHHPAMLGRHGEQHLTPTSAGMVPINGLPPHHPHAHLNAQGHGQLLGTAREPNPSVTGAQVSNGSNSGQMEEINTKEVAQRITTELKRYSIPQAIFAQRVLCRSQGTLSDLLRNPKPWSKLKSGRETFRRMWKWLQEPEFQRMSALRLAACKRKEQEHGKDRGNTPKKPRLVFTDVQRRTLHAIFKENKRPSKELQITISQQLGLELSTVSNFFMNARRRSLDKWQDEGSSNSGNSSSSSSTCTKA
Summary of the method: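 HepG2, transient MRTU transfection (cis promoters); 24 h chemical exposure; total RNA → oligo(dT) RT → PCR → 6-FAM labelling → HpaI cut → CE; bidirectional fit vs DMSO.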

[18] = ATG_MRE_CIS: Attagene CIS-FACTORIAL HepG2 Assay for human Metal Responsive Element (MRE) (AID 2282954); details: HepG2 MRE cis-reporter transcription, Attagene multiplex; actives raise or lower the signal
Summary of the method: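 Step one: transfect HepG2 with cis-regulated reporter units. Step two: dose 24 h. Step three: isolate RNA, RT-PCR, 6-FAM label, HpaI digest, capillary electrophoresis. Fit bidirectionally to DMSO.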

[19] = biological target: Heat shock factor protein 1 (Homo sapiens) (UniProt Q00613); assay: ATG_HSE_CIS: Attagene CIS-FACTORIAL HepG2 Assay for human Heat Shock Transcription Factor 1 (HSE) (AID 2282953); details: HepG2 HSE cis-reporter, Attagene RNA transcription; actives raise or lower the signal
Chain of Heat shock factor protein 1 (Homo sapiens) (Q00613 whole entry, looked up): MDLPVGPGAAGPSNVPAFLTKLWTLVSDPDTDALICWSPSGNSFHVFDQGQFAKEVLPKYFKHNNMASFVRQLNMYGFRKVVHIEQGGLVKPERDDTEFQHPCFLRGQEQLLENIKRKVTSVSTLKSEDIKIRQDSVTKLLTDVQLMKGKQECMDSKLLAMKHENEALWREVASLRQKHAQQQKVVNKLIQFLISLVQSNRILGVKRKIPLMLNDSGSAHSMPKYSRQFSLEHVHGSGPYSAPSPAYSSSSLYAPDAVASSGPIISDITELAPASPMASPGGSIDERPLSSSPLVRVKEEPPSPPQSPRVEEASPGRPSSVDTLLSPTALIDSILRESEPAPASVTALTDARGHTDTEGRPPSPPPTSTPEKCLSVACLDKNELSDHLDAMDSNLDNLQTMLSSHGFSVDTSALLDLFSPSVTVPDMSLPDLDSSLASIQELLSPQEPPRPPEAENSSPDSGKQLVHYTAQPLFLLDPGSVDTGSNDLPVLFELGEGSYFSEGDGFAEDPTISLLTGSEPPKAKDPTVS
Summary of the method: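 HepG2, transient MRTU transfection, cis-promoter reporters (endogenous TF activity). 24 h compound. RNA → oligo(dT) RT → PCR → 6-FAM primer extension → HpaI cut → CE. Bidirectional fit vs DMSO.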

[20] = ATG_FoxO_CIS: Attagene CIS-FACTORIAL HepG2 Assay for human Forkhead box O (FoxO) (AID 2282943); details: HepG2 Attagene cis-reporter, FoxO element, mRNA; actives raise or lower the signal
Summary of the method: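 HepG2 cells transiently transfected with cis-promoter-driven multiple reporter transcription units; 24 h after chemical dosing, reporter mRNA quantified by RT-PCR, fluorescent primer extension, HpaI digestion and capillary electrophoresis. Bidirectional fitting versus DMSO baseline.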

Measured: AC50

O=C(O)/C=C/c1ccccc1
active: [6] 42.5 µM
not listed: [19] | [20]
inactive: all other assays above

CN1CCN(C)CC1
not listed: [12] | [20]
inactive: all other assays above

CCC(C)c1ccccc1 (configuration not stated)
not listed: [10] | [12]
inactive: all other assays above

CCC1COC(=O)O1 (configuration not stated)
not listed: [20]
inactive: all other assays above

C=C[C@@]1(C)CC(=O)[C@]2(O)[C@@]3(C)[C@@H](O)CCC(C)(C)[C@@H]3[C@H](O)[C@H](OC(C)=O)[C@@]2(C)O1
active: [6] 0.895 µM
not listed: [10] | [11] | [19]
inactive: all other assays above

Oc1ccccc1Cc1ccccc1O
active: [4] 72.5 µM | [6] 27.7 µM | [13] 149 µM | [16] 134 µM | [18] 124 µM
not listed: [11] | [20]
inactive: all other assays above

CCCCCC[C@@H](O)C/C=C\CCCCCCCC(=O)OCC(O)CO (some centres not stated)
active: [1] 133 µM | [4] 151 µM | [7] 178 µM | [20] 178 µM | [9] 128 µM | [14] 160 µM | [16] 67.2 µM | [19] 184 µM | [18] 144 µM
inactive: [2] | [3] | [5] | [6] | [8] | [13] | [15] | [17]

CCCCC(CC)COS(=O)(=O)O (configuration not stated)
not listed: [10] | [12]
inactive: all other assays above

C1CCSC1
not listed: [20]
inactive: all other assays above

C[Si]1(C)O[Si](C)(C)O[Si](C)(C)O[Si](C)(C)O[Si](C)(C)O1
not listed: [11] | [20]
inactive: all other assays above

CCCCCCCCCC[N+](C)(CCCCCCCCCC)CCC[Si](OC)(OC)OC
inactive: [1] | [3] | [6] | [7] | [20] | [15] | [16] | [18]
active: [2] 17.8 µM | [4] 7.33 µM | [5] 17.8 µM | [8] 17.7 µM | [9] 14.1 µM | [12] 18.4 µM | [13] 17.4 µM | [14] 20.2 µM | [17] 11 µM

CCCCC(C=O)CC (configuration not stated)
not listed: [19] | [20]
inactive: all other assays above

CC/C=C\CCOC(=O)c1ccccc1O
not listed: [10] | [11]
inactive: all other assays above

CC(=O)OC1CCCCC1
not listed: [10] | [12]
inactive: all other assays above

CO[Si](C)(C)OC
not listed: [11] | [20]
inactive: all other assays above

CCC(C)N (configuration not stated)
not listed: [12] | [20]
inactive: all other assays above
